The source made the active and inactive calls. Rule for the calls: active = hit-call score of the fitted dose curve at least 0.9, where 1 is the maximum; inactive = score below 0.9.

The results in this text go back to PubChem BioAssay AID2284376 (EPA ToxCast).

For the assay, the target named is Peroxisome proliferator-activated receptor gamma (Homo sapiens) (UniProt P37231). The assay can be described thus: ERF_TW_NR_COA_hPPARG: Eurofins (ERF) Nuclear Receptor (NR) Functional Coactivator Assay for human Peroxisome Proliferator-activated Receptor gamma (PPARg) Agonism, conducted at Taiwan lab site. Here is the method: ERF_TW_NR_COA_hPPARG is a biochemical, single-readout assay that uses extracted gene-proteins in a cell-free assay. Measurements were taken 16 hours after chemical dosing in a 96-well plate. See PPARgamma Human NHR Functional Agonist Coactivator Assay, Panlabs.ERF_TW_NR_COA_hPPARG is an assay component calculated from the ERF_TW_NR_COA_hPPARG assay. It is designed to measure FRET using a type of binding reporter as detected by fluorescence intensity of rosiglitazone with fluorimetry technology.Data from the assay component ERF_TW_NR_COA_hPPARG was analyzed at the assay endpoint, ERF_TW_NR_COA_hPPARG, in the positive analysis fitting direction relative to DMSO as the negative control and baseline of activity. Using a type of binding reporter, gain-of-signal activity can be used to understand changes in binding as they relate to gene PPARG. To generalize the intended target to other relatable targets, this assay endpoint is annotated to the nuclear receptor intended target family, where the subfamily is non-steroidal.
Human recombinant PPARgamma receptors expressed in insect cells are used. […] Determination of the amount of complex formed is read spectrofluorimetrically (excitation: 337 nm, emission: 520/490 nm). Test compound-induced increase fluorescence by 50 percent or more (>/=50%) relative to 1 uM GW1929 response indicates possible PPARgamma receptor agonist activity. […]

Peroxisome proliferator-activated receptor gamma (Homo sapiens), sequence (P37231 whole entry, looked up): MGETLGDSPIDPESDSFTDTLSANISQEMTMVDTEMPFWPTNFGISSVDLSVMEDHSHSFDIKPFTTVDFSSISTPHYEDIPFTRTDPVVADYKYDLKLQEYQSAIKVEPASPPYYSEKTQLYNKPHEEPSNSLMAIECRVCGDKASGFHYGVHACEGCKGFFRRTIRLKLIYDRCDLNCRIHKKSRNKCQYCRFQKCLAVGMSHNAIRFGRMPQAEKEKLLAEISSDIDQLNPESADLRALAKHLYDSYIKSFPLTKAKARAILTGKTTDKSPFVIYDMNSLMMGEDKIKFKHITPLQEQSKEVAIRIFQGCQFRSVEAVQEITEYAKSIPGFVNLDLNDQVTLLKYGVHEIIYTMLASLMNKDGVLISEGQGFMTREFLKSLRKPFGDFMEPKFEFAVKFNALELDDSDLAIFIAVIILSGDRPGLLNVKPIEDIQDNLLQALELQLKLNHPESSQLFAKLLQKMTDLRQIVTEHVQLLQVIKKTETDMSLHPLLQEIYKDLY

Consider `O=S(=O)(O)C(F)(F)C(F)(F)C(F)(F)C(F)(F)C(F)(F)C(F)(F)C(F)(F)C(F)(F)F`, for which the result was inactive.
